Values without a mark were called inactive. The source made the active and inactive calls.
Experiment: basal S. cerevisiae growth modulation, no modifier, primary screen, OD600, strain BY4716, 24 h, basal condition (AID 1173)
Settings: OD600, 24 h, higher = more signal, called active from +8 up or from −8 down

Compound	z-score
COCCOC(=O)N1C(=O)[C@@]2(c3cc(C#Cc4ccc(OC)cc4)ccc31)[C@H](c1ccc(OCCO)cc1)N1[C@H](c3ccccc3)[C@H](c3ccccc3)OC(=O)[C@H]1[C@@H]2C(=O)NC[C@H](O)c1ccccc1	3.05
CC1CC/C=C\[C@H]2OC34C=CCN(Cc5ccccc5)C(=O)[C@H]3N(CCCCCCO)C(=O)[C@@H]4C2C(=O)O1 (stereo partly specified)	-0.885
[N-]=[N+]=Nc1ccccc1[C@@H]1OC(c2ccc(OCCCO)cc2)=N[C@]1(CCS(=O)(=O)c1ccccc1)C(=O)NCC(O)CO (stereo partly specified)	0.143
COC(=O)[C@@]1(Cc2ccccc2)[C@H]2c3cc(C(=O)N(C)C)n(CCSC(=N)N)c3C[C@H]2CN1C(=O)c1ccccc1	1.36
CC(C)[Si](C#CCCc1ccccc1)(O[C@H](c1ccccc1)c1cn(Cc2ccccc2)nn1)C(C)C	-8.07 (active)
O=C(NCc1ccc(F)cc1)[C@H]1C[C@H]2C(=O)N3CCC[C@H]3C(=O)N2[C@H]1c1ccc(O)cc1	-0.542
COC(=O)[C@]1(Cc2ccccc2)N=C(c2ccc(OCCCO)cc2)O[C@@H]1c1ccccc1CN=[N+]=[N-]	-0.813
CC(C)C[C@@H]1NC(=O)[C@@H]2C[C@H](C(=O)NCCCCCCNC(=O)CS)[C@H](c3cccc(OCCO)c3)N2C1=O	1.05
O=C1O[C@@H](c2ccccc2)[C@@H](c2ccccc2)N2[C@@H](c3ccc(OCCO)cc3)[C@]3(C(=O)Nc4ccc(C#CCCO)cc43)[C@@H](C(=O)O)[C@H]12	-0.718
CCCC[C@H]1C[C@@H]1[C@@H]1N(C(C)=O)[C@H](c2cccc(OC)c2)CC12CC2	-6.41
C=C(COC)/C(=C/C[C@@H](OC(C)=O)c1ccccc1OCCO)c1cnc2ccccc2c1	-2.19
CN(C)CCCNC(=O)[C@@]1(C)c2ccccc2C(=O)N(Cc2ccc(OC(F)(F)F)cc2)[C@H]1c1ccc(CO)cc1	-1.69
C=CC[C@]1(C(=O)NCC(O)CO)COC(c2ccc(OCCCO)cc2)=N1 (stereo partly specified)	0.369
C=CCC(OC(C)=O)[C@@H]1[C@@H](N(Cc2cccc3ccccc23)C(=O)c2ccc(-c3ccccc3)cc2)c2cc(OCCCO)ccc2N1C(=O)Cc1ccc2ccccc2c1 (stereo partly specified)	0.716
CCCCCC1=C2CNC(CC(C)C)(C(=O)OC)C=C2C(C)C1=O (stereo unspecified)	0.153
CN1C(=O)[C@@H]2[C@@H](CC(COc3ccccc3)=C3[C@@H](CCc4ccccc4)OB(O)C[C@@H]32)C1=O	-1.87
COC(=O)[C@@]1(Cc2ccc(OC)cc2)[C@H]2c3cc(C(=O)N4CCCC4)n(Cc4ccc(C(F)(F)F)nc4)c3C[C@H]2CN1C(=O)c1ccccc1	1.37
C=CCC(OC(C)=O)[C@@H]1[C@@H](N(Cc2cc3ccccc3o2)C(=O)Cc2ccc(OC)cc2)c2cc(OCCCO)ccc2N1C(=O)c1ccc2ccccc2n1 (stereo partly specified)	-0.791

Compound	z-score
[N-]=[N+]=Nc1ccccc1[C@@H]1OC(c2ccc(OCCCO)cc2)=N[C@]1(Cc1ccccc1)C(=O)NCCN1CCOCC1	-2.57
COc1ccc(C(=O)Nc2cccc(CN3C(=O)[C@]4(O[C@H](CC(=O)N5Cc6ccccc6C[C@H]5CO)[C@@H]([Si](C)(C)c5ccc(OC)cc5)[C@@H]4C)c4ccccc43)c2)cc1	1.49
C=CCN1C(=O)[C@@]2(O[C@@H](CCn3cc([C@H](O)c4ccccc4)nn3)[C@H]([Si](C)(C)c3ccc(OC)cc3)[C@H]2C)c2cc(N3C(=O)c4cccc5cccc3c45)ccc21	0.318
CC(C)(C)N1CC=CC23O[C@@H]4/C=C\CCCOC(=O)C4[C@H]2C(=O)N(CCCCCO)[C@@H]3C1=O (stereo partly specified)	0.309
CN(C)CCCC[C@@H]1NC(=O)[C@@H]2C[C@H](C(=O)NCCCCCCNC(=O)CS)[C@H](c3ccc(O)cc3)N2C1=O	-0.17
CC1CC/C=C\[C@H]2OC34C=CCN(CCN5CCOCC5)C(=O)[C@H]3N(CCCO)C(=O)[C@@H]4C2C(=O)O1 (stereo partly specified)	0.356
COc1ccccc1CN1C(=O)c2ccccc2[C@](Cc2ccccc2I)(C(=O)NCC(C)C)[C@@H]1c1ccc(CO)cc1	-0.441
COCC(=C=CC[C@H](O)c1ccccc1OCCO)C[C@H](O)COCc1ccccc1	-2.91
O=C(NC1CC1)[C@@H]1c2ccccc2C(=O)N(Cc2ccc(OC(F)(F)F)cc2)[C@H]1c1ccc(CO)cc1	-0.327
O=C1C2C=CC(C(O)c3c(F)cccc3Cl)N(Nc3ccc([N+](=O)[O-])cc3)C2C(=O)N1c1ccccc1 (stereo unspecified)	0.615
C[C@@H]1NC(=O)C([C@@H](C)OCc2ccccc2)NC(=O)[C@@]23C(=O)N[C@@H](Cc4ccccc4)C2[C@H](C)[C@@]2(C)O[C@H]2C3/C=C/C/C=C\CNC1=O (stereo partly specified)	-0.399
CC1CC/C=C\[C@H]2OC34C=CCN(c5ccc(Cl)cc5)C(=O)[C@H]3N(CCCCCCO)C(=O)[C@]4(C)C2C(=O)O1 (stereo partly specified)	-0.257
CC1=C([C@H](O)CCc2ccccc2)[C@H](CO)n2c(=O)n(-c3ccccc3)c(=O)n2C1	-2.79
CCOC(=O)C[C@H]1[C@H](OC(=O)Cc2ccc3c(c2)OCO3)[C@@H](NC(=O)Cc2ccc(OC)cc2)c2cc(OCCCO)ccc2N1C(=O)Cc1ccc(OC)cc1	-0.605
COc1ccc(C(O)C2C=CC3C(=O)NC(=O)C3N2Nc2ccc(Cl)cc2Cl)c2ccccc12 (stereo unspecified)	-9.94 (active)
C=C1C(=O)C=C2CN(C(=O)c3ccccc3)[C@@](Cc3ccc(OC)cc3)(C(=O)OC)[C@@H]12	1.33
COC(=O)[C@@]1(Cc2ccccc2)[C@H]2c3cc(C(=O)N(C)C)n(Cc4ccc(S(C)(=O)=O)cc4)c3C[C@H]2CN1C(=O)c1ccccc1	1.33
CCCNC(=O)[C@@]1(c2ccc([N+](=O)[O-])cc2)CC(=O)N(C(C)C)[C@@H]1c1ccc(CO)cc1	-0.324

From PubChem BioAssay
